PubChem BioAssay (NCI)
This is part of a sample that, as a whole, favours compounds with a hit. Of some 83,000 tested, about 20% had one in any assay.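 48-hour exposure, single concentration, 96-well plates; percent growth endpoint where 0 means no net growth. Active: below 10.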 Values without a mark were called inactive. The source made the active and inactive calls.

System: SF-295 CNS
Assay: NCI-60 one-dose screen, 48 h (100 = growth as untreated, 0 = no growth, -100 = all killed)
Settings: 10 µM unless noted

**Q.** Cc1cc(CSc2ccc(Cl)cc2)ccc1N was tested. Which growth did it give?
**A.** 101%

**Q.** Which growth does the source give for CC(=O)C(CO)C(=O)Nc1ccccc1 (stereo not given) here?
**A.** 107%

**Q.** With Cc1nc2ccccc2c(=O)n1-c1cccc(OCc2cn(-c3cccc(O)c3)nn2)c1 as the compound, how does the growth read?
**A.** 93.8%

**Q.** How did the growth turn out when CCCCCCCCCCN1CC2CCCCC2C1 (stereo not given) was run?
**A.** 85.1%

**Q.** How did the growth turn out when CCCCN(CCC)CCCCCCCCCCN1CCCc2ccccc21 was run?
**A.** 83.6%

**Q.** With C/C=C(/C)C(=O)OC1C=C(CO)C(=O)C(OC(=O)/C(C)=C\C)C1C(C)C (stereo not given) as the compound, how does the growth read?
**A.** -54.3% (active)

**Q.** How did the growth turn out when CN1CCN(Cc2ccc(NC(=O)c3cncc(C#Cc4c(N)ncc5ccc(F)cc45)c3)cc2C(F)(F)F)CC1 was run?
**A.** 52.2%

**Q.** For COc1cccc(CNC(=O)c2cccc(C3CC(=O)c4c(cc(OC)c(OC)c4OC)O3)c2)c1 (stereo not given), which growth is on record?
**A.** 84.1%

**Q.** How did the growth turn out when COC(=O)C1CC(=O)N(C(=O)Nc2ccc(Cl)cc2Cl)C1 (stereo not given) was run?
**A.** 96.7%

**Q.** With O=C(/C=C\c1ccc(NCc2ccc(C(=O)O)cc2)cc1)CCl as the compound, how does the growth read?
**A.** 96.4%

**Q.** How did the growth turn out when CC1(C)NC(=S)NC1=O was run?
**A.** 95.7%

**Q.** How did the growth turn out when Cc1ccc(C(=O)Nc2ccc(CN3CCN(C)CC3)c(C(F)(F)F)c2)cc1C#Cc1cncc2ncccc12 was run?
**A.** 27.3%

**Q.** With COc1ccc(-c2nc(N)n(C(=S)Nc3ccccc3)n2)cc1 as the compound, how does the growth read?
**A.** 91.2%

**Q.** With O=C(O)c1ccc(-c2nn(-c3ccc(C(=O)O)cc3)cc2CNc2ccc(Br)cc2)cc1 as the compound, how does the growth read?
**A.** 101%

**Q.** CCS(=O)(=O)N[C@@H]1O[C@H](COC(C)=O)C(OC(C)=O)[C@H](OC(C)=O)C1OC(C)=O (stereo not given in full) was tested. Which growth did it give?
**A.** 111%
